# Source: the supplement of paper PMC4466236
# In all, about 33,000 sequences were measured (“E-score (dimensionless, -0.5 to 0.5)”: median about -0.058, highest 2% from about 0.35 on). Only a selection was taken, and the highest values are over-represented in it overall.
# Test system: MvaT
# Experiment: PBM 8-mer E-score (mean of HK and ME arrays) (E-score (dimensionless, -0.5 to 0.5)); higher = stronger relative binding preference
# Description: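 Protein binding microarray: GST-tagged full-length MvaT (P. aeruginosa PAO1) bound to two universal double-stranded 60-mer arrays (ME and HK), each with a constant 25-mer primer and a variable 35-mer region covering all 8-mers. The 8-mer E-score (rank-based, range -0.5 to 0.5, >0.45 = specific binding) is the mean of the two arrays.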
row,Sequence,PBM 8-mer E-score
1,GTTTAAAC,0.406
2,CGTTATAC,0.21
3,AAATAAAT,0.428
4,AAGTTTGA,0.289
5,CCTTAATA,0.298
6,CAAGTAGA,0.141
7,AGACCATA,0.00218
8,CTACTATA,0.292
9,CATAGGGA,-0.132
10,CATTGTGG,-0.0595
11,GGTGCGCA,-0.0657
12,ATCCATGC,-0.188
13,GAAATACA,0.0961
14,GCATACCA,-0.104
15,CCATATAC,0.153
16,CTATTATC,0.263
17,TTCATAAA,0.238
18,AATATCTC,0.253
19,AGACAGGA,-0.156
20,AATTCACA,0.206
21,CAATATCG,0.18
22,ATCTGTGA,-0.0144
23,CGTTGACC,-0.113
24,ACAATATC,0.258
25,TGGTTGAA,-0.0872

row,Sequence,PBM 8-mer E-score
1,AAAATATG,0.251
2,AATATCTG,0.207
3,CAAAGATG,0.0517
4,CTTCATTA,0.338
5,GCAATACA,0.0621
6,CTTATTTA,0.391
7,GCTAATTA,0.352
8,AGAATAAT,0.411
9,CACGCCAG,-0.233
10,AATAACAC,0.331
11,GAATAATC,0.188
12,AAAAGTTG,0.221
13,GAACTAAA,0.338
14,ACGTATTA,0.356
15,ACATGTAA,0.361
16,ATGAAACA,0.181
17,CACGTGCA,-0.0519
18,ATAAACAT,0.342
19,AACTTACA,0.33
20,AAACCATA,0.251
21,TTGGAAAA,0.114
22,GCTAATAA,0.338
23,GAGTTATA,0.369
24,AAAACGAC,0.0691
25,GATTCTGC,-0.159

row,Sequence,PBM 8-mer E-score
1,AGACGAAC,-0.107
2,AATATTGG,0.278
3,CAAGTTAG,0.194
4,AGGTGGGC,-0.177
5,TATTTAGA,0.308
6,CATTAAAC,0.334
7,CATTATCA,0.169
8,CAACCCGC,-0.00327
9,GCCTAATA,0.133
10,AGGAATTA,0.226
11,AACATTAT,0.34
12,CAGCCCTG,-0.254
13,CTACCGCA,-0.134
14,ATTATTAA,0.446
15,TATCAATA,0.365
16,GTATGAAA,0.222
17,CTATATTA,0.454
18,GCCGCGTA,-0.0692
19,AACAGTGT,0.123
20,CAAAGTAA,0.216
21,AATACATC,0.173
22,TGCCGGCA,-0.0619
23,TACGAGGA,-0.05
24,AAAGTAAC,0.206
25,ATCTACTG,0.0718

row,Sequence,PBM 8-mer E-score
1,CATGAGAA,-0.0314
2,AGGGCCTG,-0.226
3,CTGTATAA,0.264
4,GCTTAACA,0.0832
5,GGTATATA,0.355
6,ACTACGCG,-0.0273
7,CATATCAC,0.15
8,ATAAGTAC,0.305
9,ATATATAC,0.464
10,GCCCGCGA,-0.31
11,ATGATAAT,0.292
12,ATATTTGA,0.363
13,CTTCCCCC,-0.176
14,AGTAAATC,0.0898
15,AACGTAGT,0.000134
16,ACTTATTC,0.229
17,AAATTATG,0.233
18,AAAGACGT,0.0386
19,ACAGTTAT,0.305
20,CCATCTGA,-0.117
21,ACATAGTC,0.172
22,CTCATTTA,0.172
23,AGGATAAT,0.353
24,ATGATATG,0.199
25,GACAAATA,0.297

row,Sequence,PBM 8-mer E-score
1,ACAGCATA,0.147
2,ATGTTAAC,0.363
3,AAAACATA,0.354
4,AGATACGG,-0.112
5,CGCGTGAA,0.0803
6,CGTTCCAA,0.0493
7,AGTAGATA,0.202
8,AAGTTACG,0.231
9,ATCAATTA,0.319
10,AATAACCG,0.367
11,AAATACTT,0.246
12,ATTAACAG,0.334
13,AGTTTTAG,0.162
14,CTGCAGTA,0.129
15,AGCATATA,0.383
16,ACACGACG,-0.192
17,TGCGGAAA,0.107
18,ACTTTAAT,0.414
19,AACTGACG,0.0522
20,CGTAAATA,0.236
21,ACTTATTA,0.416
22,CAGGTGAG,-0.208
23,AAAGTGAT,0.155
24,AACCACTG,-0.0219
25,ATTTATCG,0.291

row,Sequence,PBM 8-mer E-score
1,ATTAATTA,0.461
2,AAATCAGC,0.0494
3,ATTATTCG,0.378
4,TTAATAAA,0.432
5,TTTATAAA,0.411
6,CAATTAAG,0.24
7,CCTATAAC,0.186
8,ATATAACA,0.423
9,CTGATATA,0.358
10,ATGAATTA,0.295
11,AACTTTCT,0.22
12,ATACAATG,0.204
13,ATCTGCTA,0.109
14,AAACATAA,0.371
15,CACTTATG,0.12
16,GCTCAAAC,0.0144
17,ACAATTTG,0.187
18,GTATAACA,0.3
19,ATTTGTTC,0.206
20,ATGTTAAA,0.329
21,GTCTGAGA,-0.139
22,AAAACCGC,0.058
23,CGTTATAA,0.39
24,CATATAAG,0.35
25,AAATTACC,0.212

row,Sequence,PBM 8-mer E-score
1,CCATAAGG,-0.19
2,ACGCGTCG,-0.0515
3,AATATTCA,0.312
4,TATATAGA,0.434
5,ATAAGTAG,0.341
6,AAAATGAA,0.226
7,ACGGAAGG,-0.218
8,CGCGCTTC,-0.107
9,TACGATCA,0.0229
10,CTATTATA,0.44
11,TATAAGAA,0.369
12,AATATAAG,0.351
13,ATTTTTTC,0.132
14,ATATAGCG,0.333
15,ATTTAAGA,0.239
16,ACTTTAAA,0.404
17,ACATTACC,0.113
18,CTAATCAA,0.102
19,GAAGCATA,0.00764
20,CCTACGAG,-0.148
21,GAATAACA,0.2
22,TCCAGGCA,-0.215
23,AATTTTAA,0.321
24,ATATATTG,0.446
25,AACTCGTC,0.0126

row,Sequence,PBM 8-mer E-score
1,AATACAAC,0.316
2,GCTCTTGA,-0.154
3,GGAATTAA,0.347
4,CTAAATAG,0.102
5,CAATATCC,0.127
6,AGTTCGAT,0.171
7,AACTACGG,0.0587
8,ACATTAAC,0.345
9,ATACAAAT,0.35
10,ACAACAAT,0.372
11,CCTCGTGA,-0.253
12,ATATACGC,0.291
13,AAAATAGT,0.228
14,GACGTTGC,-0.0956
15,AGATTATG,0.189
16,GTGTATTA,0.276
17,ATTTAACC,0.195
18,ATAACATG,0.235
19,AAGTATTC,0.161
20,CATGGAGC,-0.21
21,ATTGCACG,0.182
22,ATGTTTAA,0.391
23,TAATTAAA,0.447
24,GATGTTAA,0.277
25,AAAGTAGG,0.0451

row,Sequence,PBM 8-mer E-score
1,AACAATAA,0.422
2,AGGCCATC,-0.264
3,AATTTTTA,0.34
4,AATTAACT,0.354
5,ACTTCTCC,0.2
6,ATGTAAAT,0.327
7,CTGCGCAA,-0.0818
8,AGTTCTGA,0.144
9,AACAAATG,0.172
10,ATAACTGC,0.286
11,CGTAGGTA,-0.029
12,TAACTAAA,0.312
13,ATAAATTG,0.369
14,AGATAATA,0.366
15,ATATTATC,0.439
16,AGTACCGC,-0.108
17,ATAATCTA,0.344
18,GAGCGTAC,-0.233
19,AGGAGGAA,-0.174
20,AAATATCG,0.295
21,ACGTATGA,-0.1
22,AGTTATGC,0.246
23,ATGGGTAC,-0.0802
24,CCCGGGCG,-0.302
25,GGCACCCA,-0.148

row,Sequence,PBM 8-mer E-score
1,GAGTTTAA,0.235
2,AAGAGGTC,-0.209
3,CATTATTA,0.432
4,ACTCGTGA,-0.0788
5,TGAATTAA,0.376
6,AATGGTTC,-0.0396
7,AATTAGGG,0.137
8,CCTGGTAA,-0.0325
9,AGCTAATC,-0.0533
10,CCGCAAGA,-0.078
11,GGTATAAC,0.226
12,ATAACATA,0.359
13,CATAAGTA,0.315
14,TGATTTAA,0.347
15,CATAATAC,0.327
16,AGTATAAT,0.336
17,GGAATATA,0.329
18,GACCGAAA,-0.0789
19,GCAGTTCC,-0.18
20,ACTAGGCT,-0.105
21,ATTTAAGG,0.101
22,CAATATTC,0.226
23,GCAGGCGC,-0.28
24,ACACAACG,-0.0104
25,AAGTCGAT,-0.0445

row,Sequence,PBM 8-mer E-score
1,GTAGTGTA,0.0767
2,ATTTATTC,0.295
3,AAGAATAC,0.118
4,ACAACCTG,-0.038
5,GCGAGCCA,-0.16
6,TAAAATCA,0.198
7,GTTTACTA,0.147
8,ATAAAGAT,0.333
9,ACTATACA,0.241
10,ACACAGGC,-0.0277
11,AATTCTGA,0.0908
12,ATATTTAC,0.36
13,GATAAGGA,-0.0851
14,GAGATTAA,0.232
15,AAATAACA,0.336
16,CTTAATAC,0.286
17,ATACTCAT,0.175
18,CTTTTCTC,-0.00236
19,AAAATTTG,0.221
20,AATTTATC,0.276
21,GATTATAC,0.223
22,GATTACAA,0.188
23,TATTAAAA,0.41
24,ACACGTGT,-0.0859
25,ATTAATAC,0.41

row,Sequence,PBM 8-mer E-score
1,ATAATCTC,0.337
2,CGATATAG,0.196
3,GAGTTCAA,0.174
4,GGCTCACC,-0.247
5,CTAATAGA,0.184
6,GCTTAAAC,0.121
7,GAGGTAGC,-0.211
8,AACTTTAC,0.275
9,AAATGGTC,-0.0709
10,AGAGCGCG,-0.146
11,AAATTTAT,0.384
12,ATCACTCG,0.0455
13,AAAAAGAG,0.0446
14,GTGTAATA,0.342
15,AATACATT,0.374
16,CTGTAATA,0.36
17,ATTGGAGC,-0.00417
18,GTGTGGTA,0.118
19,GAGTAGAA,0.0154
20,AATGTAAG,0.293
21,TAATAGAA,0.254
22,AATAATAT,0.453
23,AGAAACGG,-0.0989
24,ACTATAAA,0.316
25,GTTTATAA,0.383

row,Sequence,PBM 8-mer E-score
1,GAAATGAA,0.17
2,TAAGGGCA,0.0358
3,ACAACTTG,0.237
4,AGATAAAG,0.0927
5,AGACTTGG,-0.179
6,ATAATCTG,0.196
7,GAATCAAA,0.13
8,AATATCAC,0.407
9,TATAAATA,0.426
10,CGGCTGCC,-0.286
11,ACTTCTGC,0.0207
12,AGATATAG,0.208
13,ATATCGCA,0.208
14,ACCAATAT,0.282
15,AGCGGTGG,-0.209
16,CTAGCCTA,-0.138
17,ATAAACTC,0.269
18,CACGTCTC,-0.173
19,ATACTCGG,0.0138
20,CATGATGC,-0.011
21,CATTAAAG,0.272
22,TAAAGTAA,0.365
23,AGATAAAT,0.241
24,ATATTTTA,0.43
25,ACAATATA,0.425

row,Sequence,PBM 8-mer E-score
1,CGAGATCA,-0.0866
2,CGGAGACA,0.0514
3,ATTAACTA,0.339
4,GAAGGAGA,-0.255
5,ATCTAATC,0.167
6,ACGAGTAC,0.047
7,GCATTGGA,-0.0184
8,TAATAAAA,0.389
9,CGTATTAG,0.0961
10,GACCATAA,-0.0261
11,CAATATCA,0.304
12,ATTTATAA,0.459
13,ACTTTTAT,0.363
14,AAGTATAA,0.379
15,ACGACCTC,-0.143
16,ATAGTATA,0.38
17,GACGACGA,0.0375
18,ACTGTAAA,0.266
19,CCTGCCTC,-0.249
